According to ChEMBL document CHEMBL4513216, “Probing the Open Global Health Chemical Diversity Library for Multistage-Active Starting Points for Next-Generation Antimalarials” (ACS Infect Dis, 2020):
In all, about 68,000 compounds went through this assay and about 2,700 (4%) showed an effect of 50% or more. What follows is part of a selection rich in strong results, with near analogues and random picks from the rest.

What follows are compounds tested on Plasmodium berghei (assay: Screen against P. berghei liver stage (PbLuc), transformed with Luciferase, at 2uM). Details: tested at 2 uM.
Format: functional, HepG2

Compound | INHIBITION
CCc1cc(=O)[nH]c(SCc2ccccn2)n1 | 8.41%
O=C(CCC1CCCC1)N1CCCC(c2ncc3c(n2)CCNC3)C1 (stereo unspecified) | 24.89%
N#Cc1c(N2CCN(CC3CCOC3)CC2)nc2ccccn12 (stereo unspecified) | 83.18%
CC(C)Cc1cc(NC(=O)c2ccc(=O)[nH]n2)n(C)n1 | -19.76%
CC(C)(C)OC(=O)N1CC(CC(=O)NCc2ccsc2)C1 | 2.9%
O=C(NC1CC1)[C@H]1C[C@H]2OCC[C@H]2N(CC2CC2)C1 | 28.49%
CN1CCS(=O)(=O)[C@@H]2CCN(C(=O)CC(C)(C)C)CC[C@@H]21 | 50.17%
Cc1cc(O)cc(=O)n1CCCC(=O)Nc1n[nH]c2cc(Br)ccc12 | -14.65%
Cc1nc(C2CCCN(C(=O)c3cccc4c3OCO4)C2)sc1C (stereo unspecified) | 7.71%
O=C(CCOc1ccccc1)N1CCCC(c2ncc[nH]2)C1 (stereo unspecified) | 2.06%
Cc1cccc(CN2CCc3[nH]nc(C(=O)N4CCNC(=O)C4)c3C2)n1 | 25.04%
Cc1oc(C(=O)O)cc1S(=O)(=O)Nc1cccc(-c2nccs2)c1 | 15.39%
CN(CCc1cccs1)CCc1nccs1 | 55.25%
CNc1cccc(C2CCCN(C(=O)c3ccncc3)C2)n1 (stereo unspecified) | 52.89%
CN1C(=O)C2(CCN(CCO)C2)c2ccccc21 (stereo unspecified) | 59.33%
COc1ncc(C(F)(F)F)c(C(=O)O)c1Cl | 30.38%
CC[C@@H](C)[C@@H](N)C(=O)Nc1cccc(-c2cnc(NCCO)nc2)c1 | -35.83%
Cc1cnn(C2CN(CC(=O)N(C)Cc3ccc(C)o3)C2)c1 | 62.51%
O=C1OCCN1CCc1nc(-c2cc3c4c(c2)CC(=O)N4CCC3)cs1 | 78.51%
COCc1nnc(C(=O)N2CC(N3CCCCC3)C2)o1 | -13.03%
COc1c(CNCCC(=O)NC2CCCCC2)c(C(C)C)nn1C | 64.16%
COCCn1/c(=N\C(=O)CN(C)S(C)(=O)=O)sc2cc(C)ccc21 | 29.19%

Compound | INHIBITION
O=C(NCCN1CCCC(CO)C1)c1ccc2sccc2c1 (stereo unspecified) | 13.99%
CN(C)CCCN(CCC#N)C(=O)Nc1ccc2[nH]ccc2c1 | -28.09%
CN(C)S(=O)(=O)N1CCC(Oc2cccnn2)CC1 | 20.38%
COc1cccc(CN(C)Cc2ccc(C#N)cc2)c1OC | 10.52%
CC(C)=CCN1CC2(CCN(Cc3ncc[nH]3)CC2)CC1=O | 20.34%
O=C(CN1CCCC(c2ncc[nH]2)C1)NCCCN1CCCCCC1=O (stereo unspecified) | -21.61%
CCN1CCN(C(=O)C(C)n2cc(Br)cn2)CC1 (stereo unspecified) | 1.77%
O=C(C1CCC1)N1CCN(Cc2ccc(F)cc2)[C@H]2CS(=O)(=O)C[C@H]21 | 5.17%
Cc1cc(C)nc(N2CCC(c3cc(CCO)[nH]n3)C2)n1 (stereo unspecified) | -92.86%
Cc1cncc(C2CCCN(Cc3ccncc3)C2)n1 (stereo unspecified) | -33.09%
Cc1cc(C)c(CNC(=O)N2CCN(c3cnccn3)CC2)c(=O)[nH]1 | 63.95%
C=C(C)COc1cccc(C(=O)N(CC)Cc2nccn2C)c1 | 52.98%
Cc1cc(CN2CCC(CNC(=O)Cc3ccc(F)cc3)C2)[nH]n1 (stereo unspecified) | -73.43%
c1ccc(CN2CC[C@]3(C[C@@H](Oc4ccccn4)CO3)C2)nc1 | 8.1%
O=C(c1ccc(F)cc1F)N1C[C@@H](O)[C@H](N2CCOCC2)C1 | 13.51%
CC(C)N(CCCNC(=O)C1CCCN(C(N)=O)C1)S(C)(=O)=O (stereo unspecified) | 26.18%
COCC1CC2(CCN(Cc3nccn3C)CC2)CN1c1ncccn1 (stereo unspecified) | 12.88%
O=C1NC[C@@]2(C(=O)O)CN(Cc3cccc(Oc4ccccc4)c3)C[C@@H]12 | 24.55%
CCc1nc(CN2CCCC(Cn3nc(C)nc3C)C2)no1 (stereo unspecified) | 70.27%
CC(C)c1nc(C2CCCN(C(=O)c3cccc4c3OCO4)C2)no1 (stereo unspecified) | 17.59%
CC(c1ccccc1)N(C)CC(=O)NCCC#N (stereo unspecified) | 59.24%
O=C(CCCn1cncn1)N1CCC2(CCCNC2=O)C1 (stereo unspecified) | 43.1%

Compound | INHIBITION
CC(C)Cc1cc(NC(=O)c2ccncc2)n(C)n1 | 25.46%
Cn1c(C2CC2)nc2c1CCN(CC(=O)Nc1nncs1)C2 | 22.51%
C[C@H](c1ccc(Cl)cc1)n1c(C2CC2)n[nH]c1=O | 62.51%
CNC(=O)COC(=O)c1cccc(-n2ccc(C(F)(F)F)n2)c1 | 10.31%
COc1cc(N2CCC3(CCCN(Cc4ccccn4)C3)C2)ncn1 (stereo unspecified) | -21.32%
c1cc(CN2CCCCC2c2ccc(Nc3cnccn3)nc2)ccn1 (stereo unspecified) | 42.53%
CCN(C)Cc1n[nH]c(=O)n1-c1cc(F)ccc1C | 5.78%
c1nc(N2CCCC2Cn2cncn2)c2sccc2n1 (stereo unspecified) | -48.41%
Cc1cc(C)n(CC2CCCCN2CCC(=O)Nc2cc(C)on2)n1 (stereo unspecified) | 21.39%
CC(C)c1noc(CCC(=O)NC(C)c2nnc3n2CCC3)n1 (stereo unspecified) | 45.48%
Cc1cnc(N2CCOC(C(=O)NCc3ccccc3)C2)s1 (stereo unspecified) | 10.03%
CN(C(=O)C1CCOCC1)[C@@H]1CCC[C@@H](N2CCCC2)[C@@H]1O | -29.66%
O=C(Cc1cccnc1)NCCSc1ccccc1F | -10.89%
N#Cc1ccc(C(=O)N2CCC(Oc3ccc(C#N)cn3)CC2)cc1 | 20.49%
COCC1Cn2nnc(-c3cnn(C)c3)c2CN1Cc1cccs1 (stereo unspecified) | -34.95%
Cc1nccn1CC1CCCN1S(=O)(=O)Cc1ccon1 (stereo unspecified) | 60.31%
CC(C)n1nc(CN2CCOCC2)c2c1CN(C(=O)c1ccno1)C2 | 29.3%
CN1CCOC(CNCc2cnc(C(C)(C)C)s2)C1 (stereo unspecified) | 11.01%
Cc1ccc(N2CCC3(CN(Cc4cccs4)CCC3(F)F)C2)nn1 (stereo unspecified) | -17.41%
CC1CN(Cc2ccccc2)CCCN1CCS(C)(=O)=O (stereo unspecified) | -7.07%
CCn1c(C2CCCN(Cc3ccnc4ccccc34)C2)nn(C)c1=O (stereo unspecified) | 17.48%
CN(C)C(=O)c1n[nH]c2c1CN(Cc1nccs1)CC2 | -8.84%
